Sampled rows, rich in hits. Any-hit rate of the full collection: about 21%.
Shiga toxin inh = inhibitors of Shiga toxin in Vero cells; Vero cells, Shiga toxin protein synthesis inhibition reporter; inhibition, % at 38.7 µM; 290,000 tested, 9.2% active; in the data active means inhibition mostly above about 28%, no sharp cut-off; inactive means mostly below about 43%; further: 0% is about no effect
Pf growth 48h = inhibits P. falciparum growth in the first generation, 48 h; Potency, µM (series often up to 28.7 µM), without a hit: top-dose activity change, negative = inhibition, actives largely listed as inhibitors; P. falciparum luciferase growth in erythrocytes, 48 h; 310,000 tested, 5.9% active; further: potency means the concentration at half of the fitted maximal effect; on the % scale 0 is the no-effect control and ±100 the full control effect
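Luminescence readout; reporter = integrated firefly luciferase in P. falciparum. RBC culture at 2% hematocrit, 0.1% parasitemia final, 37 C/5% CO2; decreased signal taken as growth inhibition.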
HCV inhibitor = HCV inhibition. AID 651820. 340,000 tested, 3.4% active. Huh7.5.1 HCVcc-Cre infection, luciferase reporter, 44 h. Potency, µM (highest dose often 41.8 µM), without a hit: at the top dose activity change, negative = inhibition, usual class: inhibitors; further: potency means the concentration at half of the fitted maximal effect; on the % scale 0 is the no-effect control and ±100 the full control effect
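A cell-based infection assay in which seeded cells (1,000 per well) receive test compound after 4 h, are inoculated with HCVcc-Cre at approximately 0.5 moi, and are incubated 44 h before luminescence detection.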
AMA1-RON2 inh = inhibitors of Plasmodium falciparum AMA1-RON2 interaction; 360,000 tested, 0.2% active; Potency, µM (top dose mostly 58.2 µM), without a hit: top-dose activity change, negative = inhibition, usual class: inhibitors; AlphaScreen AMA1-biotinylated RON2 peptide binding;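 further: potency means the concentration at half of the fitted maximal effect; 0% = vehicle wells and -100% = peptide control; nearly all actives have a fitted effect of over 45% in size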
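AMA1 (3D7) with his tag at 25 nM final met compounds first, then biotinylated RON2 peptide at 25 nM; detection used donor plus acceptor beads, 10 µg/mL apiece, read by AlphaScreen after 30 min at room temperature.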
Pf growth 96h = inhibits malaria parasite growth, 96 h. AID 504834. 320,000 tested, 6.9% active. P. falciparum luciferase reporter growth, 96 h. Potency, µM (doses to about 28.7 µM), inactives show top-dose activity change, negative = inhibition, usual class: inhibitors; further: potency means the concentration at half of the fitted maximal effect; on the % scale 0 is the no-effect control and ±100 the full control effect
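Two parasite generations (96 h, 37 C, 5% CO2) of compound exposure in infected erythrocytes (0.05% parasitemia, 2% hematocrit). Luciferase-reporter P. falciparum; decreased luminescence indicates inhibited growth, aimed at apicoplast-acting delayed death.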
CHX counter = counter-screen for Shiga toxin inhibitors: cycloheximide protein synthesis inhibition. cell reporter, cycloheximide protein synthesis inhibition counterscreen. max response, %. 300,000 tested, 12% active; in the data active means max response mostly above about 13%, no sharp cut-off; inactive means mostly below about 14%; further: read at 38.3 µM for the half of the compounds with a filed dose; 0% is about no effect
Starred values were filed as active, the others as inactive; ? = inconclusive; / = no result shown; [ ] = remark or other dose. Unless noted, the call rests on the fitted dose curve; in most records, active means well fitted curve in the direction sought with a large enough effect; inconclusive means small, poorly fitted or top-dose-only effect, or another doubt; inactive means no such curve, though single readings can be large; an effect the other way counts as inactive or inconclusive.

SMILES	Shiga toxin inh	Pf growth 48h	HCV inhibitor	AMA1-RON2 inh	Pf growth 96h	CHX counter
CCc1c(O)nc(SCC(=O)N(CC)CC)[nH]c1=O	3	?	10%	18%	13µM*	-6
Cc1ccc(-c2csc(N=C(N)N)n2)cc1	64*	?	-27%	-8%	-45%	28*
COc1ccccc1-c1cn(S(=O)(=O)c2ccc(F)cc2)nc1N	13	?	10µM*	1%	/	-7
CSc1cccc(NC(=O)Nc2ccccc2C(N)=O)c1	39*	?	-21%	6%	?	47*
O=C(/C=C/c1ccc2c(c1)OCO2)N1CCN(c2ccc(Cl)cc2)CC1	-3	32%	24%	-4%	-2%	-2
Oc1ccccc1-c1cc(-c2cccc(F)c2)n[nH]1	122*	-11%	?	17%	?	37*
COc1cc(NC(=O)CSc2nnc3n2C(C)(C)Cc2ccccc2-3)cc(OC)c1	-4	?	-7%	0%	4.1µM*	-1
Cc1nc(C(=O)O)nn1-c1cc(Cl)ccc1Cl	21	11%	7%	-11%	25%	-1
O=C(Nc1ccccc1)C1=C[C@@H](C2CCCCC2)C[C@@H](OCc2ccc(CO)cc2)O1	84*	?	?	-8%	?	40*
CCOC(=O)c1[nH]c(C)c(C(=O)O)c1C	-15	/	/	/	0%	-8
CCOC(=O)C(C)Sc1nc2c(cnn2-c2ccc(C)cc2)c(=O)[nH]1 (configuration not stated)	0	-30%	11µM*	-20%	?	-5
OC[C@@H]1CN(Cc2ccc3c(c2)OCO3)C[C@H](n2cnc3c(N4CCOCC4)ncnc32)O1	/	/	/	30%	/	/
COc1ccc(-c2csc(NC(=O)CCNC(=O)c3ccco3)n2)cc1	/	/	/	0%	/	/
CCOc1cc(N2CCOCC2)c(OCC)cc1NC(=O)COC(=O)COc1ccc(C#N)cc1	-6	63%	17%	0%	6%	-2
C/C(CC(=O)Nc1ccc(OCc2ccccc2)cc1)=N\NC(=O)C(=O)Nc1ccccc1C	65*	?	?	27%	?	26*
CCOc1ccc2[nH]c(=O)c(CN(CCCN3CCOCC3)C(=O)Nc3ccc(F)cc3)cc2c1	/	/	-1%	-3%	/	/
C[C@]12C(=O)N(c3ccccc3)C(=O)N1[C@@H]1c3ccccc3OC[C@@H]1[C@H]2c1ccccc1	6	?	?	-1%	4%	8
O=C(Nc1ccc(NC(=O)c2ccccc2F)cc1)c1cccs1	/	153%	-10%	-1%	-3%	/
O=C(NCc1cc(Cl)cc(Cl)c1)c1csc(COCCO)n1	/	/	/	1%	/	/
COc1cccc(Cn2cnc(-c3ccccc3OC)c2C2CC2)c1	/	/	/	-19%	/	/
Cc1cc2c(c(C)c1Cl)C(c1ccc3c(c1)OCO3)CC(O)(c1ccccc1)O2 (configuration not stated)	-3	/	/	/	/	-1
COc1ccc(NC(=O)CN(C)C(=O)C(C)N2C(=O)c3ccccc3C2=O)cc1 (configuration not stated)	/	-2%	36%	-7%	11%	/
CC(C)c1ccc(NC(=O)COC(=O)C2=COCCO2)cc1	74	26%	3%	12%	/	33*
COC(C(=O)N/N=C(\C)c1ccc(C)cc1)c1ccccc1 (configuration not stated)	19	-7%	-4%	-3%	?	11*
CCN(CC)S(=O)(=O)c1ccc(N2CCOCC2)c(NC(=O)c2cc3ccccc3o2)c1	/	/	/	-8%	/	/
SMILES	Shiga toxin inh	Pf growth 48h	HCV inhibitor	AMA1-RON2 inh	Pf growth 96h	CHX counter
COc1ccc2cnn(-c3ccc(OC(F)(F)Cl)cc3)c(=O)c2c1OC	-10	33%	13%	-10%	19%	1
Cc1nnc(SCC(=O)Nc2cccc(S(=O)(=O)NC3=NCCCCC3)c2)n1Cc1ccccc1	-4	-17%	?	2%	-19%	-1
NC(=O)NC(=O)c1nccnc1C(=O)O	-5	20%	9%	0%	101%	-2
Cc1cccc(N2CCN(S(=O)(=O)c3ccc4c(c3)NC(=O)C(C)S4)CC2)c1C (configuration not stated)	-2	?	0.32µM*	-1%	?	-3
Cc1nc2c(C)c(C)c(C)c(C)c2nc1C	-8	?	7%	-8%	44%	-1
CC1Cn2c(nnc2-c2cccc(Cl)c2)S1 (configuration not stated)	-2	7%	-11%	-2%	?	-2
Nc1ccc2nc(SCc3ccc([N+](=O)[O-])cc3)sc2c1	45	88%	-27%	-5%	52%	28*
Cc1ccc(CNC(=O)CSc2ccc(-c3cccs3)nn2)cc1	-6	3%	5%	13%	-30%	0
CC(=O)c1sc(N/N=C\c2c(O)ccc3ccccc23)nc1C	/	/	?	63%	/	/
O=C(Cc1ccccc1[N+](=O)[O-])Nc1ccc2c(c1)OCO2	66	39%	0%	5%	?	17*
COc1cc(NC(=S)N2CCC(C(N)=O)CC2)c(OC)cc1Cl	3	0%	5%	1%	33%[5.75 µM]	-6
COC(=O)[C@]12CCCCC=C1N(CCC1=CCCCC1)C(=O)[C@H](CC(=O)NCc1cccc3ccccc13)C2	/	/	/	-12%	/	/
O=C(/C(C=Nc1ccc(F)cc1)=C(/O)c1ccco1)C(F)(F)F	62*	293%	-20%	-7%	255%	60*
COc1ccc(-c2cc(CCCC(=O)NCc3ccccn3)no2)cc1	21	/	-11%	60%	?	34*
Cc1cc(C)c(NC(=S)N(Cc2cccnc2)Cc2ccco2)c(C)c1	-4	14%	?	-9%	-1%	-1
O=C(Nc1ccc(Cl)c(NC(=O)c2cccs2)c1)c1ccco1	-11	15%	-28%	24%	-20%	7
Cc1c(C)n(CCCN(C)C)c2ncnc(Nc3ccccc3)c12	40	18%	?	-2%	4%	7
CN1CCN(CC#CCC(O)(c2ccccc2)c2ccccc2)CC1	-2	-7%	-20%	?	0%	8
O=C(Cn1ncc2c1-c1ccccc1OC2)N1CCN(Cc2ccc3c(c2)OCO3)CC1	-11	/	-20%	-5%	4.7µM*	-6
O=C(NC(Cc1ccccc1)C(=O)O)c1cccnc1Cl (configuration not stated)	2	30%	11%	-11%	10%	-1
O=C(O)CC1c2ccccc2CCN1S(=O)(=O)c1ccc(F)cc1 (configuration not stated)	-13	-15%	19%	1%	?	6
COc1cc(C(=O)COC(=O)c2cc([N+](=O)[O-])ccc2N2CCOCC2)ccc1OC(F)F	/	?	1.1µM*	-10%	?	/

Source: PubChem
